Screens from PubChem BioAssay.
Gal4-VP16 FLuc: counter-screen for ROR gamma inhibitors: Gal4-VP16 reporter. Drosophila S2 Gal4-VP16 UAS-luciferase, luminescence, 20 h. Potency, µM (titrated, usually from 53.6 µM), for the others: at the top dose activity, negative = inhibition, actives largely listed as inhibitors. actives 3.5% (n = 310,000);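 note: Gal4-VP16 expression switched on by copper sulfate through the metallothionein promoter; nearly all actives have a fitted effect of over 50% in size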
RORgamma inh: ROR gamma (mouse) transcription inhibition | Potency, µM (top dose mostly 53.6 µM), without a hit: top-dose activity change, negative = inhibition, actives largely listed as inhibitors | actives 5.4% (n = 310,000) | P51450 | Drosophila S2 Gal4-RORgamma UAS-luciferase reporter, 20 h; note: nearly all actives have a fitted effect of over 60% in size
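ROR gamma transcriptional activity was tracked as Gal4-UAS luciferase output in stably transfected Drosophila Schneider cells, with compound added 1 hr before 700 uM copper sulfate induction and a 20 hr ambient-temperature incubation.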
DT40 TDP1 no CPT: qHTS for Inhibitors of human tyrosyl-DNA phosphodiesterase 1 (TDP1): qHTS in cells in absence of CPT; DT40 Tdp1-/- hTDP1 cells, no CPT, ATP luminescence, 48 h; actives 15% (n = 420,000); Potency, µM (top dose mostly 46.2 µM), without a hit: at the highest dose activity change, negative = growth inhibition, actives largely listed as inhibitors; note: nearly all actives have a fitted effect of over 55% in size
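DT40 Tdp1-/-;hTDP1 cells, no CPT (DMSO vehicle only), 400 cells/well; compounds pin-transferred; ≥48 hr, 37 °C; CellTiter-Glo 30 min RT dark, luminescence read.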
ALOX12 inh: inhibitors of human 12S-lipoxygenase ALOX12 | P18054 | purified 12hLO, xylenol orange hydroperoxide absorbance | Potency, µM (titrated, usually from 108 µM), for the others: top-dose activity change, negative = inhibition, actives largely listed as inhibitors | actives 1.1% (n = 580,000) | AID 1671190
Target sequence (P18054 whole entry, looked up): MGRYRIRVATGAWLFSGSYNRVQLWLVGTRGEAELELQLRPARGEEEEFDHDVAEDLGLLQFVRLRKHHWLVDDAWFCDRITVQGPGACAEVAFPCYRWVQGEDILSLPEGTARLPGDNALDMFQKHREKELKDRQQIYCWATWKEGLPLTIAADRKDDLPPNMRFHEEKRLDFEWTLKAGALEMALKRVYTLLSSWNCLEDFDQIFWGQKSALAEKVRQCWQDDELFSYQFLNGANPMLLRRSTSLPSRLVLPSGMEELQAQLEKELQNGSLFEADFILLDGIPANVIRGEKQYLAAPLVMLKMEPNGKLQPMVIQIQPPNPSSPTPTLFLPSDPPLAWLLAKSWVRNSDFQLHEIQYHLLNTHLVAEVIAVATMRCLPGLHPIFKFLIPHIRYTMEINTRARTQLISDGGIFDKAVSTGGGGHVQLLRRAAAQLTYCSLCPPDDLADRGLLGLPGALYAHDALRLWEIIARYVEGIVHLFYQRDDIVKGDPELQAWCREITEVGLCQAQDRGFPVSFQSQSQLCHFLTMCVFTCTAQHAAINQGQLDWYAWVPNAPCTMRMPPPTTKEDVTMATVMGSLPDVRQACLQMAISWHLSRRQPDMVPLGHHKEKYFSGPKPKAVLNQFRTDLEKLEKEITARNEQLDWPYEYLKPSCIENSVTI
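Purified human 12hLO (150 nM final) in 25 mM Hepes, 0.01% Triton X-100, pH 7.0 was preincubated 15 min at room temperature with compound. Then 40 uM arachidonic acid was added, 30 min. Hydroperoxide was read by Fe-XO absorbance ratio 573/405 nm.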
ELG1 DNA repair: blocks ELG1-dependent DNA repair in HEK293T cells; HEK293T ELG1-luciferase reporter, luminescence, 16 h; DNA damage induced by 5-fluorouridine; AID 504467; Potency, µM (top dose mostly 46.1 µM), for the others: at the top dose activity change, negative = inhibition, most hits filed as inhibitors; actives 2.3% (n = 330,000); note: nearly all actives have a fitted effect of over 55% in size
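Luminescence from the luciferase reporter, measured 30 min after ONE-Glo reagent at room temperature, was the read-out. Beforehand, 2,000 cells per well were exposed for 16 hr at 37 °C to 5-fluorouridine together with compound or vehicle.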
DT40 TDP1 CPT: DT40-hTDP1 cell growth loss with CPT; chicken DT40 Tdp1-/-;hTDP1 cells + 20 nM CPT, ATP luminescence, 48 h; Potency, µM (titrated, usually from 46.2 µM), for the others: top-dose activity change, negative = growth inhibition, actives largely listed as inhibitors; actives 12% (n = 420,000); AID 686979; note: nearly all actives have a fitted effect of over 55% in size
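Chicken DT40 Tdp1-/- cells stably complemented with human TDP1 were seeded at 400 cells/well in medium containing 20 nM camptothecin, exposed to pin-transferred compounds, and grown at 37 °C for at least 48 hr. Viability was read as ATP luminescence.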
* marks the source's active call; other numbers are inactive results; ? = inconclusive; / = no result given; [ ] = dose if it differs, or a comment. A selection: hits, their analogues and other compounds. The true share with any hit is near 15%. Calls come from the whole dose curve; as a rule, active = well fitted curve in the direction sought with a large enough effect; inconclusive = small, poorly fitted or top-dose-only effect, or another doubt; inactive = no such curve, though single readings can be large; an effect the other way counts as inactive or inconclusive. % is set by controls: 0 for no effect and ±100 for the full control effect; potency is the fitted concentration of half-maximal effect.

SMILES	Gal4-VP16 FLuc	RORgamma inh	DT40 TDP1 no CPT	ALOX12 inh	ELG1 DNA repair	DT40 TDP1 CPT
O=C(Cc1ccc(Br)cc1)N(Cc1nnc(-c2ccccc2Cl)o1)C1CC1	/	/	/	-12%	/	/
Cc1[nH]c2ccccc2c1C(c1c[nH]c2ccccc12)c1c(C)[nH]c2ccccc12	/	/	16µM*	/	/	?
CCOc1cc(=O)n2c(c1C(=O)Nc1ccc3c(c1)OCCO3)CCCCC2	/	/	/	33%	/	/
CCCC(=O)Nc1nn2c(CC(C)C)nnc2s1	/	/	/	25µM*	/	/
Cc1ccc(CNS(=O)(=O)c2ccc3c(c2)N(Cc2noc(C)n2)C(=O)CO3)cc1	/	/	/	-1%	/	/
CCNc1c(NC(=O)c2ccc(C(C)(C)C)cc2)c(=O)oc2ccccc12	/	/	/	-18%	/	/
COC(=O)c1cc(C(C)=O)c(C)[nH]c1=O	-4%	14%	-17%	10%	-5%	2%
COc1ccccc1NC(=S)N(CCN(C)C)C(C)c1ccncc1 (stereo not drawn)	-15%	-3%	-2%	1%	-3%	-9%
Cc1nc(C(=O)NCCC(C)C)sc1C1(C)CC(c2ccccc2)=NO1 (stereo not drawn)	1%	-5%	-28%	-17%	13µM*	-23%
COCCNC(=O)[C@@H]1C[C@@H](O)CN1C1CCN(C(=O)c2ccc(C(C)C)cc2)CC1	/	/	/	14%	/	/
CCN1C(=O)/C(=C/c2ccc(C)s2)NC1=S	?	18µM*	?	?	-6%	-27%
CC(C)c1nncn1C1CCN(S(=O)(=O)Cc2cccc(Cl)c2)CC1	/	/	/	43%	/	/
O=C(c1cc(F)cc(F)c1)N1CCOc2ccccc21	/	/	/	8%	/	/
CCn1cc(S(=O)(=O)c2ccc(Cl)cc2)c(=O)c2cc(F)c(N3CCOCC3)cc21	/	/	16µM*	-14%	/	26µM*
COc1ccc(C2C(C#N)=C(N)N(N(C)C)C3=C2C(=O)CC(C)(C)C3)cc1 (stereo not drawn)	5%	27%	11%	30%	26%	-4%
CC1CCN(Cc2nc(N)c3ccccc3n2)CC1	/	/	/	31%	/	/
Cc1cccc(/C=C(\c2nc3ccccc3[nH]2)S(=O)(=O)c2ccccc2)c1	-78%	?	2.6µM*	-11%	12µM*	4.1µM*
Cc1cc(NC(=O)c2cccc([N+](=O)[O-])c2)n(-c2ccccc2)n1	6%	5%	-19%	-11%	0%	-16%
CCC(NC(=O)CCc1ccsc1)c1ccccc1OC (stereo not drawn)	/	/	/	4%	/	/
O=C(NCCc1ccccn1)c1cccc(NS(=O)(=O)c2ccc3c(c2)OCCO3)c1	/	/	/	-31%	/	/
CCCCCC(=O)N1C[C@@H](n2cc(C3CC3)nn2)[C@H](O)C[C@@H]1c1ccc(C)cc1	/	/	13µM*	?	/	?
O=C(NCCN1CCN(c2ccccc2)CC1)c1cccc(Br)c1	6%	11%	14µM*	-11%	?	?
Cc1cc(S(=O)(=O)NCc2ccccc2)ccc1OCC(=O)Nc1cccc([N+](=O)[O-])c1	11µM*	34%	21µM*	-2%	?	18µM*
Cc1ccc(N2C(=O)CC(C)CC2=O)cc1	1%	-22%	4%	-2%	2%	5%
O=C(CN1C(=O)c2ccccc2C1=O)N1CCN(C2c3ccccc3-c3ccccc32)CC1	-4%	43%	-17%	-4%	16µM*	0%
SMILES	Gal4-VP16 FLuc	RORgamma inh	DT40 TDP1 no CPT	ALOX12 inh	ELG1 DNA repair	DT40 TDP1 CPT
CCOc1ccccc1NC(=O)CN1CCC(C(=O)c2ccc(F)cc2)CC1	0%	-26%	26µM*	-11%	?	21µM*
CCC(C)NC(=O)c1cc(-c2ccc3c(c2)OCO3)on1 (stereo not drawn)	?	?	?	-12%	?	4%
CCOc1cccc(C(=O)NC(=S)Nc2ccc3c(c2)OCCO3)c1	1%	7.9µM*	?	16µM*	?	-16%
Cc1ccc(CNC(=O)c2[nH]c(C(F)(F)F)nc2-c2ccccc2)cc1	/	/	21µM*	?	/	?
CCOC(=O)C1CCN(c2cc3c(cc2NC(=O)c2ccccc2)n(C)c(=O)n3C)CC1	-1%	-31%	8.2µM*	9%	?	21µM*
O=C(Nc1nc(-c2ccccc2)cs1)C1CCCCN1S(=O)(=O)c1ccc(Cl)cc1 (stereo not drawn)	-12%	?	?	5%	?	?
O=C(COc1cccc2cccnc12)Nc1nccs1	18µM*	?	-13%	0%	?	-21%
Cn1c(SCc2ccc(C(F)(F)F)cc2)nc2c([nH]c3ccccc32)c1=O	/	/	18µM*	-21%	/	9.2µM*
COC(=O)c1ccc(N2CCN(C(=O)C3CC3)CC2)c([N+](=O)[O-])c1	2%	12%	0%	9%	-6%	21%
CCOc1ccc(S(=O)(=O)[C@H]2CS(=O)(=O)C[C@@H]2N2CCC3(CC2)OCCO3)cc1	/	/	/	-36%	/	/
OCc1ccc(-c2ccc(-c3ccc(CO)s3)o2)s1	1.6µM*	0.63µM*	/	?	/	/
CCCCCCCCCC1(CC(=O)OCC)SCCN1C(N)=O (stereo not drawn)	/	/	15µM*	?	/	?
Cc1cnc(CCN)n1Cc1ccccc1	/	/	/	121%	/	/
O=C(NCc1ccccc1F)N1C[C@@H](CN2CCCCC2)[C@@H](CO)C1	/	/	/	31%	/	/
NC(=O)CC(NC(=O)c1ccc(Br)cc1)c1ccc(N2CCN(c3ccccn3)CC2)c([N+](=O)[O-])c1 (stereo not drawn)	-8%	28%	21µM*	-24%	?	23µM*
COc1ccc(/C=N/n2cnc3c([nH]c4ccc(F)cc43)c2=O)cc1CSc1ccccn1	-4%	-5%	7.3µM*	?	-1%	1.2µM*
Cc1ccc(C)c(S(=O)(=O)N2CCN(CC(=O)NC(=O)NC(C)(C)C)CC2)c1	/	/	/	-14%	/	/
Cc1ccnc(N(C(=O)Nc2ccccc2)C2=NCC(C)(C)S2)c1	?	11µM*	0%	13%	?	40%
